# Many of the other results were omitted from the sample, so hits are more common in it than they were.
# Pf apPOL block: Pf-apPOL DNA polymerase inhibition; Recombinant Pf-apPOL, molecular beacon fluorescence, 1.5 h; inhibition, % at 10 µM; 210,000 compounds, 0.25% hits; AID 1794808
# mHTT-CaM PPI inh: mHTT-calmodulin interaction abrogation; AlphaScreen His-mHTT/GST-CaM binding, luminescence; 190,000 compounds, 3.6% hits; P42858; inhibition, % at 15 µM;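 also: 0% = both proteins with DMSO and 100% = one protein alone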
# * marks the source's active call; other numbers are inactive results; · = not tested or not shown. Rule as the data show it: active = inhibition above about 50%; inactive = the rest.
SMILES,Pf apPOL block,mHTT-CaM PPI inh
CC1(c2ccccc2)CC(C)(C)N(C(=O)C(F)(F)F)c2ccccc21 (stereo not drawn),8,-31
Cc1nc2c(C(=O)NC3CCCC3)cnn2c(C)c1Cc1ccc(F)cc1Cl,-11,10
Cc1cc(C)n(C(=O)c2cc3ccccc3c(=O)o2)n1,-4,-2
O=C(Cc1c[nH]c2ccccc12)NC1(C(=O)NC2CCCCC2)CCCCC1,1,2
CCc1c(O)nc2ccccn2c1=O,73*,-8
O=C(Cc1ccccc1)Nc1ccc(S(=O)(=O)N2CCCC2)cc1,-8,1
C=CSc1sc(Cl)c(N2CCC3(CC2)OCCO3)c1[N+](=O)[O-],5,67*
CCC1CN(C(=O)NCCC(C)C)c2ccccc2O1 (stereo not drawn),0,-21
CC(C)C1C(=O)N(Cc2cn(Cc3ccco3)nn2)CCS(=O)(=O)N1Cc1ccc(-c2cccc(N(C)C)c2)cc1 (stereo not drawn),-4,65*
COc1ccc(C(=O)C(C)OC(=O)CCc2c[nH]c3ccccc23)cc1 (stereo not drawn),-7,90*
CCC/C=C/c1ccc(CN2C(C(C)C)C(=O)N(Cc3cn(Cc4ccco4)nn3)CCS2(=O)=O)cc1 (stereo not drawn),-1,57*
CC1=NN(C(=O)c2cccc([N+](=O)[O-])c2)C(O)(c2ccc(Br)cc2)C1 (stereo not drawn),-4,66*
O=C(NCc1ccccc1)C1CCN(c2ccccc2Br)C1=O (stereo not drawn),-2,5
Cn1c(SCC(=O)OCc2ccccc2)nnc1-c1c[nH]c2ccccc12,-2,-9
CCC(=O)N1CCc2cc(Br)cc(S(=O)(=O)NC(C)CC)c21 (stereo not drawn),0,8
Cc1cc(NS(=O)(=O)c2cc(C(=O)O)ccc2F)n[nH]1,-9,78*
O=S(=O)(NCCSCc1ccc(Cl)c(Cl)c1)c1ccc2c(c1)OCCO2,-6,51*
Cc1ccc(C2CC(=O)C(C=Nc3ccc(C)c(C)c3)=C(O)C2)cc1 (stereo not drawn),-1,-5
COc1ccc(S(=O)(=O)N(CC(=O)Nc2ccccc2C(N)=O)c2ccc(C)cc2)cc1,-11,16
CC[C@@H]1CC=C[C@H]2[C@H]1C(=O)N(Cc1ccccc1)[C@H]2c1ccc(C(F)(F)F)cc1,-4,71*
CN(Cc1ccccc1)Cc1ccc(O)cc1,-1,-4
N#Cc1ccc(Cl)cc1NC(=O)C(=O)NCC(c1cccc2ccccc12)N1CCCC1 (stereo not drawn),-10,36
O=C(c1cnccn1)N1CCCCC1c1nncn1CC1CC1 (stereo not drawn),0,-2
Cc1ccc2n1CCN(C(=O)Nc1cccc(C(F)(F)F)c1)C2C(C)C (stereo not drawn),-3,74*
CCC(C(=O)O)N1C(=O)C(=Cc2ccc(O)c(OC)c2)SC1=S (stereo not drawn),-36,32
SMILES,Pf apPOL block,mHTT-CaM PPI inh
NC(=O)c1ccc(-c2nnc(Nc3ccc(C(=O)Nc4ccccc4)cc3)c3ccccc23)cc1,-7,87*
O=[N+]([O-])c1cc(Br)c2nsnc2c1Br,-6,30
O=C(CSCc1ccc([N+](=O)[O-])cc1)Nc1ccc(F)cc1,-14,4
CCOc1ccc(C2=C/C(=C\c3cccs3)C(=O)O2)cc1,52*,9
CCCCC(=O)Nc1ccc(F)c(Cl)c1,-2,-8
COc1cccc(NCc2ccc([N+](=O)[O-])s2)c1,-3,48
NNc1nnc2c(n1)[nH]c1ccccc12,-7,100*
Cc1cccc(CN2CCc3nc(N4CCC(C)CC4)ncc3C2)c1,-1,13
CCOc1ccc(NS(=O)(=O)c2cc3c(s2)CCN(C(=O)C2CCC2)C3)cc1,-3,10
CCn1c(N2CCC(C(=O)Nc3cc(OC)c(OC)c(OC)c3)CC2)cc(=O)n(C)c1=O,2,62*
COc1cc(OC)c2ccc(=O)oc2c1C(CCN1CCOCC1)c1ccc(N(C)C)cc1 (stereo not drawn),-8,47
COc1ccc(-c2oncc2-c2ccc3c(c2)OCCO3)c(O)c1,1,10
COc1cccc(C2CC(c3ccc(Cl)cc3)=NC(C(C)C)N2)c1O (stereo not drawn),-5,18
CC1=NN(c2ccccc2)C(=O)/C1=C/c1cccc(C(=O)O)c1,0,5
Cc1ccc(CNC(=O)C2CCN(c3nccn4nc(-c5cccs5)cc34)CC2)cc1,-6,18
CN(C)C(CNC(=O)C(=O)Nc1cccnc1)c1ccccc1Cl (stereo not drawn),-3,-20
O=C(Nc1ccc2ncnc(N3CCCCC3)c2c1)c1ccccc1C(F)(F)F,2,16
Cc1cccc(-c2cc(O)cc3sc(=O)oc23)c1,5,91*
O=C1CC(NCCCN2CCOCC2)C(=O)N1c1ccc(Br)cc1 (stereo not drawn),-6,54*
O=C1NN=CC1CCCN=Cc1cc(Cl)cc(Cl)c1O (stereo not drawn),8,·
CC(C(=O)Nc1cccc(Cl)c1)N1C(=O)c2ccccc2C1=O (stereo not drawn),0,-3
O=C1CC(c2ccco2)CC2=C1C(c1ccc([N+](=O)[O-])cc1)C1=C(N2)c2ccccc2C1=O (stereo not drawn),-15,47
c1ccc(Cc2nc(N3CCOCC3)c3c4c(sc3n2)CCCC4)cc1,0,-34
CCCCC(C(=O)O)N1C(=O)C(=Cc2cc(OC)c(OC)c(OC)c2)SC1=S (stereo not drawn),-64,55*
COc1cc(C(CCN2CCN(c3ccccc3)CC2)c2c(OC)cc(OC)c3c(C)cc(=O)oc23)cc(OC)c1OC (stereo not drawn),-9,94*
SMILES,Pf apPOL block,mHTT-CaM PPI inh
COc1ccc(-c2nc3cccnc3n2C2CCN(C(=O)NCc3ccc(F)cc3)C2)cc1 (stereo not drawn),1,77*
OCC(CO)(CO)NCC(O)Cn1c2ccccc2c2ccccc21 (stereo not drawn),4,2
Cc1ccccc1/C=C1/C(=N)N2N=C(C(C)C)SC2=NC1=O,0,1
CCNC(=O)C1CC(=O)N(CCc2c[nH]c3ccc(Cl)cc23)C1 (stereo not drawn),-2,5
OC(CN1CCN(C/C=C/c2ccccc2)CC1)Cn1c2ccccc2c2ccccc21 (stereo not drawn),2,100*
O=C(c1ccc(F)cc1)N1CCCC(c2ccnc(Nc3ccccc3)n2)C1 (stereo not drawn),-1,28
O=C(c1cc2cn(C3CCCC3)cc2s1)N1CCSCC1,-1,19
Cc1ccc(O)c(C2=NCCNC(C(F)(F)C(F)F)=C2)c1,59*,7
CC(=O)c1ccc(N=Cc2cccc([N+](=O)[O-])c2)cc1,-4,4
COc1ccccc1C=C1Oc2cc(O)ccc2C1=O,-7,2
COc1cc(CN2CCc3nc(Nc4ccc5c(c4)OCO5)ncc3C2)ccc1OC(C)C,0,82*
COCCCN1COc2ccc3c(=O)c(-c4ccccc4OC)c(C(F)(F)F)oc3c2C1,-3,-1
Fc1ccc2c(c1)C1OCCC1C(c1ccccc1)N2 (stereo not drawn),·,1
Cc1ccc(COC2CCCN(C(=O)Nc3ccccc3)C2)cc1 (stereo not drawn),0,-6
CCN(CC)CCC(c1ccc(N(C)C)cc1)c1c(OC)cc(OC)c2c(-c3ccccc3)cc(=O)oc12 (stereo not drawn),-6,100*
Fc1ccc(CN2CCc3nc(Nc4ccc5c(c4)OCO5)ncc3C2)c(F)c1,-1,12
COc1ccc(C(=O)NCCc2ccccc2)cc1,-17,-8
CC(C)(C)c1nocc1C(=O)ON=C(N)c1ccccn1,-3,·
CCc1ccc(N(CC(=O)Nc2cccc(SC)c2)S(C)(=O)=O)cc1,2,2
N#CC(C#N)C(C#N)(C#N)C1CCC/C(=C\c2ccco2)C1=O (stereo not drawn),2,99*
CCOc1nccnc1N1CCC(NS(C)(=O)=O)C1 (stereo not drawn),-7,-1
Cc1c(Cl)c(C)c([N+](=O)[O-])c(O)c1C=Nc1cccc(O)c1,1,76*
CCCC(=O)N1CCc2cn(CC)c3cccc(c23)C1,-2,14
Fc1ccc2c(c1)C1C=CCC1C(c1ccc(Cl)cc1)N2 (stereo not drawn),0,75*

# Screening data: PubChem BioAssay, University of Kansas High Throughput Screening Laboratory
